Data published in article PMC5540273 (PLoS ONE, 2017).

Key:
Details in all cases: concentration: 1 μM, replicates: in singlicate; n = 1
MAPKAPK5 = system: MAPKAPK5
MARK1 = system: MARK1
MARK2 = system: MARK2
MARK3 = system: MARK3
MARK4 = system: MARK4
MAST1 = system: MAST1
MEK1 = system: T1, MEK1
T1 construct: gene MAP2K1

MEK2 = system: T2, MEK2
T2 construct: gene MAP2K2

MEK3 = system: T3, MEK3
T3 construct: gene MAP2K3

MEK4 = system: T4, MEK4
T4 construct: gene MAP2K4
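Also: KINOMEscan kinase panel screen.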

Structure (SMILES) | %Inh (MAPKAPK5) [%] | %Inh (MARK1) [%] | %Inh (MARK2) [%] | %Inh (MARK3) [%] | %Inh (MARK4) [%] | %Inh (MAST1) [%] | %Inh (MEK1) [%] | %Inh (MEK2) [%] | %Inh (MEK3) [%] | %Inh (MEK4) [%]
COc1cc(Nc2nccc(-c3c(-c4cccc(NC(=O)c5c(F)cccc5F)c4)nn4ncccc34)n2)cc(OC)c1OC [GSK327238] | 0 | 53 | 18 | 30 | 56 | 0 | 98.5 | 98.4 | 12 | 46
COc1cc(Nc2nccc(N3CCC(NC(=O)Nc4cccc(C(C)=O)c4)C3)n2)cc(OC)c1OC (stereo not shown) [GSK1379753] | 0 | 0 | 0 | 0 | 6 | 0 | 0 | 0 | 0 | 55
COc1ccc(Nc2nccc(N3CCC(NC(=O)Nc4cccc(OC)c4)C3)n2)cc1 (stereo not shown) [GSK1379742] | 0 | 0 | 0 | 0 | 0 | 23 | 0 | 0 | 0 | 24
CC(C)c1nc(-c2cccc(NS(=O)(=O)c3c(F)cccc3F)c2F)c(-c2ccnc(Nc3ccc(N4CCOCC4)nc3)n2)s1 [GSK2008607] | 0 | 0 | 24 | 0 | 80 | 0 | 0 | 64 | 57 | 100
c1ccc(Oc2ccc(Nc3ccnc4cc(-c5ccc(CNCCN6CCOCC6)o5)ccc34)cc2)nc1 [GW567145] | 0 | 0 | 0 | 0 | 0 | 34 | 90.8 | 94.2 | 0 | 0
COc1ccc(CNC(=O)NC2CCN(c3ccnc(Nc4ccc(F)cc4)n3)CC2)cc1 [GSK1379788] | 0 | 0 | 0 | 0 | 0 | 3 | 0 | 9 | 0 | 45
O=C(Nc1cccc(-c2nn3ccccc3c2-c2ccnc(Nc3cccc(C(F)(F)F)c3)n2)c1)c1c(F)cccc1F [GSK292658] | 0 | 0 | 0 | 3 | 0 | 0 | 3 | 0 | 0 | 17
COc1cc(Nc2ncc3c(C)nc(-c4cc5ccccc5[nH]4)n3n2)cc(OC)c1OC [GW869516] | 0 | 16 | 11 | 3 | 22 | 13 | 0 | 0 | 0 | 0
O=c1[nH]cc(-c2ccc(N3CCOCC3)cc2)c2sc(-c3cn[nH]c3)cc12 [GSK2276055] | 2 | 0 | 0 | 0 | 0 | 0 | 0 | 9 | 17 | 5
Cl.c1ccc(-c2ccc3c(Nc4ccc5[nH]ccc5c4)ccnc3c2)nc1 [GW440138] | 0 | 0 | 0 | 0 | 0 | 0 | 0 | 0 | 0 | 0
Cc1ccc(F)c(C(=O)Nc2cccc(-c3nn4ccccc4c3-c3ccnc(Nc4cccc(F)c4)n3)c2)c1F [GSK361061] | 0 | 0 | 14 | 0 | 14 | 0 | 3 | 0 | 0 | 37
Cc1cccc(Nc2nc(N[C@H]3CCNC3)ncc2C(N)=O)c1.Cl [GSK2197149] | 0 | 0 | 19 | 0 | 4 | 0 | 31 | 31 | 85 | 66
COc1cccc(NC(=O)NC2CCN(c3ccnc(Nc4cc(OC)c(OC)c(OC)c4)n3)C2)c1 (stereo not shown) [GSK1379763] | 0 | 0 | 0 | 0 | 0 | 0 | 0 | 9 | 8 | 12
CN(C)S(=O)(=O)c1cc(-c2ccc3nccc(-c4cccc(S(N)(=O)=O)c4)c3c2)cnc1N [GSK1669921] | 8 | 0 | 0 | 0 | 0 | 0 | 7 | 0 | 0 | 27
O=C(Nc1cccc(-c2nn3ncccc3c2-c2ccnc(Nc3ccccc3)n2)c1)c1c(F)cccc1F [GSK198271] | 0 | 0 | 0 | 0 | 0 | 0 | 70 | 77 | 3 | 39
Cl.NC(=O)c1cccc(Nc2nccc(Nc3ccc(Oc4c(Cl)cccc4Cl)c(Cl)c3)n2)c1 [GW659009] | 0 | 0 | 0 | 7 | 0 | 0 | 0 | 0 | 0 | 30
